Test in all cases: NCI-60 one-dose screen, 48 h (100 = growth as untreated, 0 = no growth, -100 = all killed)
What all share (conditions): 10 µM unless noted

Test [1] deals with SK-MEL-2 melanoma.
Test [2] concerns EKVX NSCLC.
In test [3] the test system is SN12C renal.
The subject of test [4] is UO-31 renal.
Test [5] has as its system TK-10 renal.
For test [6], the system named is ACHN renal.
Test [7] concerns CAKI-1 renal.
Test [8] relates to A498 renal.
Test [9] has as its system CCRF-CEM leukemia.
For test [10], the system named is MOLT-4 leukemia.
For test [11], the system named is SR leukemia.
The subject of test [12] is RPMI-8226 leukemia.
Test [13] has as its system OVCAR-5 ovarian.
Test [14] has as its system OVCAR-4 ovarian.
In test [15] the test system is SK-OV-3 ovarian.
Test [16] relates to IGROV1 ovarian.
Test [17] deals with OVCAR-3 ovarian.
Test [18] has as its system HS 578T breast.
The subject of test [19] is NCI/ADR-RES ovarian.

Compounds without any hit were thinned out: in the full panel of roughly 83,000, 20% have a hit.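 Interpretation: 100, growth as untreated; towards 0, rising growth inhibition; 0, no net growth; 0 to -100, cell death. Compounds scoring below 10 were considered active.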 Values without a mark were called inactive. Activity calls are given as the source filed them.

Growth data for 9 compounds are collected here from PubChem BioAssay (NCI).

Take `CCOC(=O)c1c(C)nc2c(c1N)CC(=O)N2Cc1ccc(F)cc1`: the growth in test [1] was 92.6%; in test [2] it was 94.9%; in [3], 93.2%; in test [4], 88.6%; in [5] it was 97.3%; in test [6], 95.7%. In addition, the growth in test [7] is 92.9%; in test [8], 64.1%; in test [9] it was 85.3%; in test [10], 85%; in test [11] it was 99.5%; in test [12], 80.1%. In addition, the growth in test [13] was 103%; in test [14], 94.7%; in [15], 95%; in test [16] it was 104%; in test [17], 99.5%; in [18] it was 91.5%. Further, the growth in [19] is 99%.
In the case of `CC(C)(C)NC(=O)C(OC(=O)c1cccc(Cl)c1)c1ccc(Cl)cc1` (configuration not stated), the growth in [1] was 96.1%; in test [2], 109%; in test [3], 101%; in test [4], 90.1%; in test [5] it was 93.2%; in [6] it was 107%. The growth in test [7] is 99.3%; in test [8] it was 83.1%; in test [9], 103%; in test [10], 107%; in [11], 103%; in test [12], 102%. Moreover, the growth in test [13] is 94.5%; in test [14] it was 105%; in test [15], 93.1%; in test [16], 104%; in test [17] it was 103%; in test [18], 110%.
With `COc1cc(C(=O)c2cnc(-c3c[nH]c4cccc(C)c34)[nH]2)cc(OC)c1OC`, the growth in test [1] is 35%; in test [2], 29.7%; in [3], 28.1%; in [4], 17%; in [5] it was 43.8%; in test [6] it was 26.4%. Besides, the growth is 6.61% (active) in test [7]; -12% (active) in test [8]; 6.39% (active) in [9]; 8.85% (active) in [10]; 4.87% (active) in test [11]; 10% in test [12]. Further, the growth is 46.5% in [13]; 34.5% in test [14]; 41.1% in test [15]; 22.1% in test [16]; -49% (active) in [17]; 21.2% in test [18]. Besides, the growth in test [19] was 3.24% (active).
On to `O=C1c2ccccc2NC(n2sc3ccccc3c2=O)N1c1ccccc1` (configuration not stated), for which the growth in test [1] was 99.5%; in test [2], 85.5%; in test [3] it was 98.4%; in test [4], 78.4%; in [5], 109%; in [6], 99.6%. The growth was 93.9% in test [7]; 89.2% in test [8]; 104% in test [9]; 99.4% in test [10]; 87.4% in test [11]; 101% in [12]. Moreover, the growth in test [13] was 110%; in test [14], 98.5%; in test [15] it was 103%; in test [16], 96.5%; in test [17], 101%; in test [18] it was 106%. In addition, in test [19], the growth is 95%.
For `CCCCCCNC(=O)Oc1ccc(/C(=C(\C)c2ccc(Cl)cc2)c2ccc(OCCN(CC)CC)cc2)cc1`, the growth was 95.6% in [1]; 73.6% in [2]; 76.2% in [3]; 41.8% in test [4]; 85% in [5]; 85.6% in test [6]. Also, the growth was 89.9% in test [7]; 93.7% in test [8]; 54.6% in test [9]; 35.3% in test [10]; -10.8% (active) in test [11]; 51.6% in test [12]. Besides, the growth in test [13] is 72.1%; in test [14], 60.5%; in test [15], 83.1%; in [16], 55.2%; in test [17] it was 67.6%; in test [18] it was 67.5%.
Turning to `Nc1ccc(Sc2ccc([N+](=O)[O-])c3nonc23)cc1`, the growth in test [1] was 96.1%; in test [2] it was 92.5%; in test [3], 93.7%; in test [4], 65.6%; in [5], 111%; in test [6] it was 23%. For the same compound, the growth in test [7] was 103%; in test [8] it was 80.2%; in test [9] it was 27.7%; in [10], 26.8%; in test [11] it was 7.97% (active); in [12] it was 79.9%. Moreover, the growth is 108% in test [13]; 97.8% in test [14]; 96.8% in [15]; 97% in [16]; 78% in test [17]; 102% in test [18]. For the same compound, the growth in [19] was 98.8%.
Consider `Cc1ccc(C(=O)NN2C(=O)CSC2c2cccc([N+](=O)[O-])c2)cn1` (configuration not stated), for which the growth was 100% in [1]; 98.7% in test [2]; 96.6% in [3]; 14.9% in test [4]; 98.3% in test [5]; 92.2% in test [6]. Moreover, the growth in [7] was 79.5%; in test [8], 100%; in [9] it was 90.8%; in [10], 105%; in test [11] it was 109%; in test [12], 82.7%. Further, the growth in test [13] is 94.7%; in test [14], 95%; in test [15], 114%; in test [16], 73.3%; in [17], 92.9%; in [18] it was 124%. Also, the growth in test [19] was 95.2%.
Take `COc1cc(C2CC(c3cccc(Br)c3)=NN2C(C)=O)cc(OC)c1OC` (configuration not stated): the growth in test [1] was 59.1%; in test [2] it was 52.7%; in test [3], 41.8%; in [4], -27.7% (active); in test [5], 48.4%; in [6] it was 39.8%. Also, the growth in [7] was 39.1%; in [8], 19.1%; in test [9], 14.9%; in [10], 19%; in [11], 46.3%; in [12], 4.29% (active). Besides, the growth in test [13] was 46.5%; in test [14], 41.7%; in test [15] it was 45.3%; in [16] it was -17.3% (active); in test [17] it was -22% (active); in test [18], 34.6%.
On to `Cc1nc2nc(SCC(=O)O)[nH]c2c(=O)[nH]1`, for which the growth in test [1] was 96%; in test [2] it was 108%; in [3], 100%; in test [4] it was 92.2%; in test [5] it was 101%; in test [6], 110%. In addition, the growth in test [7] was 99.2%; in test [8] it was 81.5%; in test [9], 97.2%; in [10], 103%; in test [11] it was 115%; in test [12] it was 96.9%. In addition, the growth in [13] is 104%; in [14] it was 131%; in test [15], 103%; in [16], 101%; in [17], 115%; in [18] it was 99%.
